Screens from PubChem BioAssay.
A selection: hits, their analogues and other compounds. The true share with any hit is near 1.7%.
Mtb hypoxia rep: Mtb hypoxia fluorescent reporter inhibition; M. tuberculosis hypoxia-regulated fluorescent reporter, fluorescence; fluorescence inhibition, % (no concentration beside the values); hit rate 0.1% among 300,000; AID 1159583; in the data active = fluorescence inhibition mostly above about 23%, no sharp cut-off; inactive = mostly below about 17%
Mtb betalactam: beta-lactam sensitization of Mtb H37Rv | M. tuberculosis H37Rv growth with meropenem, percent inhibition | inhibition, % at 25 µM | hit rate 0.27% among 330,000; call rule not given here;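 also: growth measured after seven days incubation then overnight dye step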
PfHsp40 rescue: compounds rescuing yeast from Plasmodium falciparum HSP40 toxicity. S. cerevisiae expressing PfHsp40, growth rescue, ATP luminescence. AID 504582. hit rate 0.68% among 340,000. growth rescue, % at 12.5 µM; in the data active = growth rescue above about 28%, passing the limit was not always enough; inconclusive = no clear call, values can overlap the other calls;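 also: yeast W303a lacking pdr1 and pdr3 grown in galactose medium; growth measured after three days at 30 °C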
RecA intein inh: Mtb RecA intein splicing inhibition; P9WHJ3; cell-free RecA intein splicing, fluorescence; inhibition, % (concentration not given with the values); hit rate 0.75% among 290,000; in the data active = inhibition above about 30%; inconclusive = no clear call, values can overlap the other calls
Target sequence (P9WHJ3 whole entry, looked up): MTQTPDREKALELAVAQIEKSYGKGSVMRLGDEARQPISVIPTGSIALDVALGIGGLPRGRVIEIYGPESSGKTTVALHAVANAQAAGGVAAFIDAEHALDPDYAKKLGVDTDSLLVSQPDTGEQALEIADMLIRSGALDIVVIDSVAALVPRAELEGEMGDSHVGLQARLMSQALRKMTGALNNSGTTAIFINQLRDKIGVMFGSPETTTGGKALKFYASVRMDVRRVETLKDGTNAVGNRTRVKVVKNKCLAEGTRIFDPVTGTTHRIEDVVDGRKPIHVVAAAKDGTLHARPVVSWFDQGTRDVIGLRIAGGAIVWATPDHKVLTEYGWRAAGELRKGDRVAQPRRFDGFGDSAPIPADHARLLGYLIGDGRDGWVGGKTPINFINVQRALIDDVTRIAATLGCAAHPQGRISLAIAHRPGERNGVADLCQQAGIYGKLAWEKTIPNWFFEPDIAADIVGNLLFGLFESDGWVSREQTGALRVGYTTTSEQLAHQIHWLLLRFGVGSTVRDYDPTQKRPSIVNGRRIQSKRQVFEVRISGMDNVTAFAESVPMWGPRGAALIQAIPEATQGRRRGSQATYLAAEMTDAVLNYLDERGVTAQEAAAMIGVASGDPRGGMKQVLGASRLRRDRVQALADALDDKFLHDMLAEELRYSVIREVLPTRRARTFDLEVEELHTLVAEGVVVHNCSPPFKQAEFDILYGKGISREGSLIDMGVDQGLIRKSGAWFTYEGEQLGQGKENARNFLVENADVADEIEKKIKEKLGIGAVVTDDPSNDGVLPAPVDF
CCHF vOTU inh-1: CCHFV vOTU protease inhibition | Pep-AMC fluorescence | inhibition, % at 11.5 µM | hit rate 0.55% among 370,000
CCHF vOTU inh-2: CCHFV vOTU protease inhibition, confirmation; shares compounds with CCHF vOTU inh-1; Recombinant CCHFV vOTU, Pep-AMC fluorescence; inhibition, % at 11.5 µM; hit rate 17% among 1,900
Numbers stand for hits. Rule as the data show it, unless noted: active = inhibition above about 30%; inactive = the rest.

Cc1cc(C)nc(OC(=O)c2ccc(Cl)cc2Cl)n1 was read as Mtb hypoxia rep inactive, Mtb betalactam inactive, RecA intein inh inactive, CCHF vOTU inh-1 30.4 and CCHF vOTU inh-2 inactive.
CCCCC1CNCCN1CC1(c2ccccc2)CC1 (stereo unspecified) was read as Mtb hypoxia rep inactive.
`COc1ccc(Cl)cc1C(=O)Nc1ccc(NC(C)=O)cc1` gave Mtb hypoxia rep inactive, Mtb betalactam inactive, PfHsp40 rescue inactive, RecA intein inh inactive and CCHF vOTU inh-1 inactive.
For O=C(COC(=O)c1ccc([N+](=O)[O-])s1)Nc1ccccc1 the results were Mtb hypoxia rep inactive, Mtb betalactam inactive, PfHsp40 rescue inactive, RecA intein inh inactive, CCHF vOTU inh-1 61.3 and CCHF vOTU inh-2 74.7.
For CCCCCC(=O)N1C[C@H](n2cc(COC(=O)c3ccccc3)nn2)[C@@H](O)C[C@@H]1c1ccc(C)cc1 the results were CCHF vOTU inh-1 34.9 and CCHF vOTU inh-2 inactive.
Screening O=C(COC(=O)c1ccc([N+](=O)[O-])s1)Nc1ccc(F)cc1 returned Mtb hypoxia rep inactive, Mtb betalactam inactive, PfHsp40 rescue inactive, CCHF vOTU inh-1 82.1 and CCHF vOTU inh-2 72.2.
For CCCCCCC(=O)O the results were Mtb betalactam inactive, PfHsp40 rescue inactive and CCHF vOTU inh-1 inactive.
Cc1ccsc1C=NNc1nc(Cl)c(Cl)cc1Cl was read as Mtb hypoxia rep inactive.
For CCc1nc2c(OCCC3CCCCC3)cccn2c1N(C)C(=O)c1ccncc1 the results were CCHF vOTU inh-1 31.5 and CCHF vOTU inh-2 inactive.
`CC=C1CC(C)[C@](O)(CO)C(=O)OCC2=CCN3CCC(OC1=O)C23` (stereo partly specified) gave Mtb hypoxia rep inactive.
Screening O=C1SCCN1N=Cc1ccc([N+](=O)[O-])o1 returned Mtb hypoxia rep inactive, PfHsp40 rescue inactive, CCHF vOTU inh-1 32.3 and CCHF vOTU inh-2 inactive.
Screening Cc1cccc(NC(=O)CN2C(=O)S/C(=C\c3ccc(O)c([N+](=O)[O-])c3)C2=O)c1 returned Mtb hypoxia rep inactive, Mtb betalactam inactive, PfHsp40 rescue inactive, RecA intein inh inactive, CCHF vOTU inh-1 30.6 and CCHF vOTU inh-2 inactive.
COc1ccc(C=NNC(=O)c2ccc(COc3ccccc3Cl)o2)c(OC)c1C was read as Mtb hypoxia rep inactive.
`CC=CC1=CC(=O)CC(c2ccc(Cl)cc2)C1` (stereo unspecified) gave Mtb hypoxia rep inactive.
`O=C(NCc1ccc(OC(F)(F)F)cc1)C1CC(c2ccccc2C(F)(F)F)=NO1` (stereo unspecified) gave Mtb hypoxia rep inactive, Mtb betalactam inactive, PfHsp40 rescue 38.2, RecA intein inh inactive, CCHF vOTU inh-1 37.2 and CCHF vOTU inh-2 inactive.
Screening O=C(NC1CC1)C1=CC(c2csc3ccccc23)CC(OCCCCO)O1 (stereo unspecified) returned Mtb hypoxia rep inactive.
Screening CCC(C)(C)C1CCc2c(sc(NC(=O)c3ccccc3C(=O)O)c2C#N)C1 (stereo unspecified) returned Mtb hypoxia rep inactive, Mtb betalactam inactive, PfHsp40 rescue inactive, RecA intein inh inactive, CCHF vOTU inh-1 35.1 and CCHF vOTU inh-2 inactive.
For C#CCOCCOCCOCCNc1nc(N2CCN(C(=O)C(C(C)CC)n3cc(C(N)CO)nn3)CC2)nc(N2CCN(C(=O)C(C(C)CC)n3cc(C(N)Cc4ccc(O)cc4)nn3)CC2)n1 (stereo unspecified) the results were Mtb hypoxia rep inactive.
CCOC(=O)c1ccc(N2C(=O)c3n[nH]c(-c4ccco4)c3C2c2cccc([N+](=O)[O-])c2)cc1 (stereo unspecified) was read as Mtb hypoxia rep inactive, Mtb betalactam inactive, PfHsp40 rescue inactive, RecA intein inh inactive, CCHF vOTU inh-1 35.7 and CCHF vOTU inh-2 inactive.
C(=N\N1CCOCC1)/c1cccs1 was read as Mtb betalactam inactive, PfHsp40 rescue inactive, RecA intein inh inactive and CCHF vOTU inh-1 inactive.
O=C1c2ccccc2C(=O)c2c(/C=C/N3CCCCC3)ccnc21 was read as PfHsp40 rescue inconclusive, CCHF vOTU inh-1 29.8 and CCHF vOTU inh-2 52.1.
Screening COc1cc(OC)cc(-c2c(-c3cccs3)c3cc(Br)ccc3n2C)c1 returned Mtb hypoxia rep inactive, Mtb betalactam inactive, PfHsp40 rescue inactive, CCHF vOTU inh-1 30.7 and CCHF vOTU inh-2 inactive.
Screening CC(C)NC(=O)N(C)CC1Oc2ccc(NC(=O)C3CC3)cc2C(=O)N(C(C)CO)CC1C (stereo unspecified) returned Mtb hypoxia rep inactive.
O=C(COC(=O)c1ccc([N+](=O)[O-])s1)Nc1cccc(S(=O)(=O)NC2=NCCCCC2)c1 was read as Mtb hypoxia rep inactive, Mtb betalactam inactive, PfHsp40 rescue inactive, RecA intein inh inactive, CCHF vOTU inh-1 57.7 and CCHF vOTU inh-2 35.3.
Screening CC(NC(=O)c1ccccc1F)C12CC3CC(CC(C3)C1)C2 (stereo unspecified) returned Mtb betalactam inactive, PfHsp40 rescue inactive, RecA intein inh inactive and CCHF vOTU inh-1 inactive.
Screening Cc1ccc(-c2nnc(SCC(=O)NN=Cc3ccc(C)s3)n2-c2ccc(C)cc2)cc1 returned Mtb hypoxia rep inactive.
For CC1CN(C(C)CO)C(=O)c2cccc(NC(=O)C3CCCCC3)c2OC1CN(C)C(=O)Nc1ccc2c(c1)OCO2 (stereo unspecified) the results were Mtb hypoxia rep inactive.
`COc1ccc(C=NNC(=O)c2ccc(Cl)c(S(N)(=O)=O)c2)cc1OCC(N)=O` gave Mtb hypoxia rep inactive.
Cc1ccc(Nc2c([N+](=O)[O-])c(=O)oc3ccccc23)cc1 was read as Mtb hypoxia rep inactive, Mtb betalactam inactive, PfHsp40 rescue inactive, RecA intein inh inactive and CCHF vOTU inh-1 inactive.
Screening CC(C)=CCC[C@H](C)CC1Cc2[nH]c(=S)[nH]c(=O)c2C(c2ccc(Cl)cc2)O1 (stereo partly specified) returned CCHF vOTU inh-1 30.1 and CCHF vOTU inh-2 inactive.
COc1ccc(NC(=O)CN(C)CC(=O)NC(=O)NC2CCCCC2)cc1 was read as Mtb hypoxia rep inactive, Mtb betalactam inactive, PfHsp40 rescue inactive, CCHF vOTU inh-1 38.0 and CCHF vOTU inh-2 inactive.
CCOC(=O)c1c(C)oc2c1c1c(c3ccccc32)OCN(Cc2cccnc2)C1 was read as PfHsp40 rescue inactive.
For CCCCn1c(=O)c(C(=O)NN=Cc2ccc(F)cc2)c(O)c2ccccc21 the results were Mtb hypoxia rep inactive.
`CCN1CCN(CC(=O)n2c3c(c4ccccc42)CC(C)CC3)CC1` (stereo unspecified) gave Mtb betalactam inactive, PfHsp40 rescue inactive, RecA intein inh inactive and CCHF vOTU inh-1 inactive.
CCOc1ccc2c(c1)C(C)=CC(C)(C)N2 was read as Mtb betalactam inactive, PfHsp40 rescue inactive, CCHF vOTU inh-1 39.6 and CCHF vOTU inh-2 inactive.
Screening CC1(C)OC(c2ccccc2)=C/C(=C/C=C2C(=O)NC(=O)NC2=O)O1 returned Mtb hypoxia rep inactive, Mtb betalactam inactive, PfHsp40 rescue inactive, RecA intein inh inactive, CCHF vOTU inh-1 30.3 and CCHF vOTU inh-2 inactive.
Screening Cc1cccc(C(O)c2ncc(-c3cccc(C(F)(F)F)c3)[nH]2)c1C (stereo unspecified) returned CCHF vOTU inh-1 43.8 and CCHF vOTU inh-2 inactive.
